Test results: PubChem BioAssay (NCATS)
Results filed as inconclusive are left out. Calls of active or inactive are those of the source. Calls follow the shape of the dose curve; as a rule, active = well fitted cell-killing curve with a large enough effect; inconclusive = small, poorly fitted or top-dose-only effect; inactive = no such curve, though single readings can be large or run the other way.

Assay: qHTS of pediatric cancer cell lines to identify multiple opportunities for drug repurposing: Primary screen for OHS-50 cells (AID 1347103); also: nearly all actives have a fitted effect of over 40% in size
Conditions: OHS-50 osteosarcoma viability, CellTiter-Glo luminescence, 48 h; series mostly up to 57.3 µM; activity change, negative = cytotoxic: at the top concentration
Excerpt: Drug repurposing or repositioning has been offered as a strategy for drug development in oncology programs. This approach has special potential for childhood cancers and other rare or orphan diseases, where the expected return on new drug development has been a disincentive to pharmaceuticals.
In this project we exploit the poly-pharmacology of drugs to discover new indications via phenotypic screening of a panel of 19 well-characterized cell lines derived from solid tumors seen in children and adolescents. The goal is to identify approved drugs with previously unrecognized anticancer properties that has the potential to reveal new mechanisms and biological processes involved in carcinogenesis or drug resistance. We employed a titration-based paradigm (quantitative high-throughput screening or qHTS), where all compounds were tested at multiple concentrations for their effect on cell viability. Concentration-response curves (CRCs) were derived directly from the primary screen, and both potency and efficacy values were used to identify compounds with robust bioactivity profiles. We screened the NIH Chemical Genomics Center (NCGC) Pharmaceutical Collection (NPC) and Mechanism Interrogation Plate (MIPE) small molecule collections of approved and investigational compounds against these cell lines; and measured metabolically active cells after 48 hours of compound treatment as a proxy for cell viability.
Assay Submitter: Nathalia J. Martinez, National Center for Advancing Translational Sciences, National Institutes of Health, Rockville, MD, USA; email: natalia.martinez@nih.gov
[1] Shen, M et al. Quantitative high-throughput phenotypic screening of pediatric cancer cell lines identifies multiple opportunities for drug repurposing. Oncotarget 2017 Dec 19;9(4):4758-4772. PMID 29435139.
The cells were obtained from University of North Carolina (UNC), Pediatric Preclinical Testing Program (PPT), and Coriell Institute (CI).
qHTS cell viability assay:
Cells were assayed in growth media at a density of 500-1,000 cells/well. Five microliters of cells were dispensed into 1,536-well, white, solid-bottom, TC-treated plates (Greiner Bio One) using a multidrop dispenser and incubated at 37 degrees C, 5% CO2, under a humidified atmosphere for 5 hours. Twenty-three nanoliters of compounds and controls (neutral control DMSO or positive control bortezomib at final concentration of 2.3 µM) were subsequently transferred by Kalypsys pintool. For primary screens, the MIPE collection was tested at 11-point dilutions (final concentrations range from 0.78 nM to 46 µM) and the NPC collection at 8-point dilutions (final concentrations range from 0.59 nM to 46 µM). Compounds tested in follow-up screens were assayed at 11-point dilutions. Cells were incubated for 48 hours, followed by addition of 3 µL of CellTiter-Glo (Promega). After a 15 min incubation at room temperature, samples were analyzed for luminescence intensity using a ViewLux High-throughput CCD imager equipped with clear filters.
Potency is read from the fitted curve at half-maximal effect.

Question: With `CC[C@@]1(O)C(=O)OCc2c1cc1n(c2=O)Cc2cc3cc(O)ccc3nc2-1` as the compound, how does the Potency read?
Answer: The Potency was 0.0343 µM (active).

Question: With `Cc1cnc(Nc2ccc(F)cc2Cl)nc1-c1c[nH]c(C(=O)N[C@H](CO)c2cccc(Cl)c2)c1` as the compound, how does the Potency read?
Answer: Its Potency is 0.544 µM (active).

Question: Which Potency does the source give for `Cc1c(C)n(Cc2ccc(-c3ccccc3C(=O)O)cc2)c2ccc(C(=O)N[C@@H](C)c3ccc([N+](=O)[O-])cc3)cc12` here?
Answer: The Potency was 2.73 µM (active).

Question: With `COC(=O)C1=C(C)NC(C)=C(C(=O)OCCN2CCN(C(c3ccccc3)c3ccccc3)CC2)C1c1cccc([N+](=O)[O-])c1` (stereo not given) as the compound, how does the Potency read?
Answer: The Potency was 15.5 µM (active).

Question: With `CC(=O)Nc1sc2c(c1-c1nc3ccccc3s1)CNC2` as the compound, how does the Potency read?
Answer: The Potency was 24.3 µM (active).

Question: With `CCOC(=O)C1=C(C)NC2=C(C(=O)CC(C)(C)C2)C1c1ccc(-c2ccccc2)cc1` (stereo not given) as the compound, how does the Potency read?
Answer: Its Potency is 19.3 µM (active).

Question: Which Potency does the source give for `COC(=O)Nc1nc2ccc(C(=O)c3ccc(F)cc3)cc2[nH]1` here?
Answer: The Potency was 0.968 µM (active).

Question: With `O=C(Nc1ncc(-c2cc(C(F)F)nn2-c2c(Cl)cccc2Cl)s1)C1CC1` as the compound, how does the Potency read?
Answer: The Potency was 0.432 µM (active).

Question: Which Potency does the source give for `CC1(O)CC(c2nc(-c3ccc4ccc(-c5ccccc5)nc4c3)c3c(N)nccn23)C1` (stereo not given) here?
Answer: Its Potency is 0.544 µM (active).

Question: With `COCCOc1ccc2c(c1)ncn2-c1ccc2cccc(N3CCC(N)CC3)c2n1` as the compound, how does the Potency read?
Answer: Its Potency is 19.3 µM (active).

Question: Which Potency does the source give for `NC(=O)Nc1cc(-c2cccc(F)c2)sc1C(=O)N[C@H]1CCCNC1` here?
Answer: The Potency was 0.172 µM (active).

Question: Which “activity change, negative = cytotoxic” value does the source give for `Cc1cn(-c2cc(NC(=O)c3ccc(C)c(Nc4nccc(-c5cccnc5)n4)c3)cc(C(F)(F)F)c2)cn1` here?
Answer: Its value is -8.07% (inactive).

Question: For `Cc1c(CN2CCN(S(C)(=O)=O)CC2)sc2c(N3CCOCC3)nc(-c3cnc(N)nc3)nc12`, which Potency is on record?
Answer: Its Potency is 0.0097 µM (active).

Question: With `CN1CCN(Cc2ccc(NC(=O)Nc3ccc(Oc4cc(NC(=O)C5CC5)ncn4)cc3)cc2C(F)(F)F)CC1` as the compound, how does the Potency read?
Answer: Its Potency is 0.485 µM (active).

Question: With `COc1c(OCCCN2CCOCC2)ccc2c3n(c(=NC(=O)c4cnc(N)nc4)nc12)CCN3` as the compound, how does the Potency read?
Answer: Its Potency is 0.0211 µM (active).

Question: For `CN1CCN(c2cc(C(=O)Nc3ccc4c(c3)-c3c(c(C(N)=O)nn3-c3ccc(F)cc3)CC4)c(Cl)cn2)CC1`, which Potency is on record?
Answer: Its Potency is 24.3 µM (active).

Question: With `CCNC(=O)Nc1ccc2ncc(Nc3ccc(C)cc3)nc2n1` as the compound, how does the Potency read?
Answer: The Potency was 24.3 µM (active).

Question: With `CCn1cc(-c2ccnc3[nH]c(-c4cccc(CN(C)C)c4)cc23)c(-c2ccc(NC(=O)N(C)C)cc2)n1` as the compound, how does the Potency read?
Answer: Its Potency is 3.85 µM (active).

Question: For `C[C@@H]1CN(CC(=O)Nc2ccc3c(c2)Cc2cccc(-c4cc(=O)cc(N5CCOCC5)o4)c2S3)C[C@H](C)O1`, which Potency is on record?
Answer: The Potency was 21.7 µM (active).

Question: For `Nc1ccc(C(=O)c2cc3c(ccc4ccccc43)[nH]2)cc1`, which Potency is on record?
Answer: Its Potency is 10.9 µM (active).

Question: With `CC(=O)c1c(C)c2cnc(Nc3ccc(N4CCNCC4)cn3)nc2n(C2CCCC2)c1=O` as the compound, how does the Potency read?
Answer: Its Potency is 19.3 µM (active).

Question: Which Potency does the source give for `Nc1ncnc2c1c(-c1cnc3[nH]ccc3c1)nn2C1CCCC1` here?
Answer: Its Potency is 0.0685 µM (active).

Question: With `COc1cc(OC2CCN(C)CC2)ccc1Nc1ncc2c(n1)n(C1CCCC1)c(=O)n2C` as the compound, how does the Potency read?
Answer: Its Potency is 19.3 µM (active).

Question: For `CC(=O)OCC(=O)[C@@]1(O)[C@H](C)C[C@H]2[C@@H]3C=C(C)C4=Cc5c(cnn5-c5ccccc5)C[C@]4(C)[C@@H]3[C@@H](O)C[C@@]21C`, which Potency is on record?
Answer: Its Potency is 19.3 µM (active).

Question: Which Potency does the source give for `Cc1ccc(NC(=O)C2(c3ccc4c(c3)OC(F)(F)O4)CC2)nc1-c1cccc(C(=O)O)c1` here?
Answer: Its Potency is 0.0544 µM (active).

Question: Which Potency does the source give for `c1nc2nc(Nc3ccc(N4CCOCC4)cc3)nc(NC3CCCCC3)c2[nH]1` here?
Answer: Its Potency is 2.17 µM (active).

Question: With `Fc1cc(-c2cccc3ncc(-c4cnn(C5CCNCC5)c4)nc23)cc(F)c1CN1CCOCC1` as the compound, how does the Potency read?
Answer: The Potency was 19.3 µM (active).

Question: With `CCCNC(=O)Nc1ccc(Oc2ncnc3cc(OC)c(OC)cc23)cc1Cl` as the compound, how does the “activity change, negative = cytotoxic” value read?
Answer: Its value is -32.1% (inactive).

Question: With `COc1ccc(CC2SC(=O)NC2=O)cc1C(=O)NCc1ccc(C(F)(F)F)cc1` (stereo not given) as the compound, how does the “activity change, negative = cytotoxic” value read?
Answer: The value was -16.2% (inactive).

Question: With `CCC(=C(c1ccccc1)c1ccc(OCCN(C)C)cc1)c1ccccc1` as the compound, how does the Potency read?
Answer: Its Potency is 21.7 µM (active).

Question: For `COc1ccc(F)c(F)c1C(=O)c1cnc(NC2CCN(S(C)(=O)=O)CC2)nc1N`, which Potency is on record?
Answer: Its Potency is 3.06 µM (active).

Question: Which Potency does the source give for `COc1ccc(C=Cc2cc(OC)c(OC)c(OC)c2)cc1O` here?
Answer: The Potency was 0.001 µM (active).

Question: For `CC(C)c1ccc(Cn2ccc3c4c(N)nc(NC5CC5)nc4ccc32)cc1`, which Potency is on record?
Answer: The Potency was 4.85 µM (active).

Question: For `CC(C)C[C@H](NC(=O)CNC(=O)c1cc(Cl)ccc1Cl)B(O)O`, which Potency is on record?
Answer: The Potency was 6.11 µM (active).

Question: With `CC[C@H]1CN2CCc3cc(OC)c(OC)cc3[C@H]2C[C@@H]1C[C@@H]1NCCc2cc(OC)c(OC)cc21` as the compound, how does the Potency read?
Answer: Its Potency is 0.485 µM (active).

Question: For `CC1(C)O[C@@H]2C[C@@H]3[C@H]4C[C@@H](F)C5=CC(=O)C=C[C@]5(C)[C@@]4(F)[C@@H](O)C[C@]3(C)[C@]2(C(=O)CO)O1`, which “activity change, negative = cytotoxic” value is on record?
Answer: Its value is -8.5% (inactive).

Question: For `CNC(=O)c1ccc(-c2cnc3ncc(Cc4ccc5ncccc5c4)n3n2)cc1F`, which “activity change, negative = cytotoxic” value is on record?
Answer: Its value is 14.3% (inactive).

Question: With `COc1cc(C(=O)NS(=O)(=O)c2ccccc2C)ccc1Cc1cn(C)c2ccc(NC(=O)OC3CCCC3)cc12` as the compound, how does the Potency read?
Answer: Its Potency is 21.7 µM (active).

Question: For `N#Cc1c(O)c2c(-c3ccc(-c4ccccc4O)cc3)csc2[nH]c1=O`, which “activity change, negative = cytotoxic” value is on record?
Answer: Its value is 29.5% (inactive).

Question: Which Potency does the source give for `CNC(=O)c1cc(Oc2ccc(NC(=O)Nc3cc(C(C)(C)C)nn3-c3ccc4ncccc4c3)c(F)c2)ccn1` here?
Answer: The Potency was 27.3 µM (active).
